This passage reports composite z-score, z-score and composite Z-score results from PubChem BioAssay.

The subject of experiment [1] is Human papillomavirus type 1a protein E7 (residues 44-93). Description: HPV1a E7 fragment binders on microarrays, primary screen, biochemical, small-molecule microarray, residues 44-93, 635 nm fluorescence (AID 1108).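 Also: E7 fragment applied at 1 µg/mL in TBST for 1 h at 4 C; score combines spot fluorescence with its signal to noise ratio.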 Conditions: small-molecule microarray binding, fluorescence 635 nm; higher = more signal.
The nature of experiment [2]: modulators of HCV replicon luciferase signal, primary screen, HCV replication inhibitor project, Huh7 cells, luciferase reporter (AID 1109).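 Also: huh7 hepatoma cells harbouring a luciferase neomycin HCV replicon reporter; luciferase luminescence as measure of HCV replicon replication; test concentration not given here.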 Conditions: 48 h, higher = more signal. On the technique in general: A replicon is a self-replicating genome or part of one, used to study replication in cells.
Experiment [3] addresses Left-right determination factor 2 (Homo sapiens) (UniProt O00292). Kind of experiment: LEFTY2 binders on small-molecule microarrays, primary screen, biochemical, small-molecule microarray, 635 nm fluorescence scan (AID 1110). Conditions: LEFTY2 binding, higher = more signal.
For experiment [4], the target named is Calmodulin-1 (Homo sapiens) (UniProt P0DP23). Kind of experiment: CALM1 binders on microarrays, EGTA buffer, profiling panel, biochemical, small-molecule microarray, Cy5-labelled CALM1 (AID 1111).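 Also: labelled calmodulin applied in Tris saline Tween buffer holding calcium plus EGTA and DTT.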 Conditions: Cy5-CALM1 binding fluorescence, higher = more signal.
The target is the same in experiment [5]. Description: calcium-bound CALM1 binders on microarrays, profiling panel, artefact control for SMM control-protein annotation, biochemical, small-molecule microarray, Cy5-labelled CALM1, plus calcium (AID 1112).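 Also: score merges spot fluorescence with signal to noise from triplicate slides.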 Conditions: Cy5-CALM1 binding fluorescence, higher = more signal.
Experiment [6] in a line: small-molecule microarray binders of probe aWnt5a, primary screen, biochemical, biotinylated probe, 635/667 nm fluorescence (AID 1113).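 Also: score merges 667 nm fluorescence intensity with signal-to-noise per printed feature.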 Conditions: higher = more signal.
Experiment [7] is described as follows: small-molecule microarray binders of probe aShh, primary screen, biochemical, biotinylated probe, 635/667 nm fluorescence (AID 1114).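 Also: probe is biotin-labelled aShh protein from a stem cell growth factor screen; measures binding of labelled protein to compounds printed on the slide; score merges feature fluorescence at 667 nm with signal-to-noise.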 Conditions: higher = more signal.
Experiment [8] in a line: small-molecule microarray binders of probe aNog, primary screen, biochemical, biotinylated probe, 635/667 nm fluorescence (AID 1115).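 Also: probe is biotinylated aNog protein used at 0.15 µg/mL for 1 h at 4 C; z-score combines 667 nm fluorescence of each spot with its signal to noise.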 Conditions: higher = more signal.
In experiment [9] the target is Torsin-1A-interacting protein 1 (Homo sapiens) (UniProt Q5JTV8). Description: LAP1 binders from COS7 cell lysate, primary screen, small-molecule microarray, 635/667 nm fluorescence (AID 1116). Conditions: COS7-hLAP1 lysate binding, 635 nm fluorescence, higher = more signal.
Experiment [10] addresses Alpha-bungarotoxin (Bungarus multicinctus) (UniProt P60615). Description: alpha-bungarotoxin binders on microarray, profiling panel, artefact control for SMM control protein annotation, biochemical, small-molecule microarray, Alexa647 label, 635/667 nm fluorescence (AID 1117). Conditions: alpha-BTX-A647 binding fluorescence, higher = more signal.
A further experiment has as its target Albumin (Bos taurus) (UniProt P02769). Kind of experiment: bovine serum albumin binders on microarray, profiling panel, artefact control for SMM control protein annotation, biochemical, small-molecule microarray, Alexa647 label, 635/667 nm fluorescence (AID 1118).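 Also: score merges 667 nm emission intensity and signal-to-noise per printed compound spot.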 Conditions: BSA-A647 binding, fluorescence 635 nm, higher = more signal.
Experiment [11] can be described thus: small-molecule microarray binders of probe aXIP, primary screen, biochemical, NeuroSMM set, 635/667 nm fluorescence (AID 1119).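 Also: probe is the protein aXip251-270 applied at 1 µg/mL to compound-printed slides; binding of probe to printed compounds measured as 667 nm fluorescence plus signal to noise.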 Conditions: higher = more signal, called active from +8 up or from −8 down.
Experiment [12] can be described thus: small-molecule binders of probe aNOTCH3, primary screen, biochemical, small-molecule microarray, 635/667 nm fluorescence (AID 1120).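 Also: probe is a biotin-tagged antibody raised against NOTCH3 rather than NOTCH3 protein; score merges spot fluorescence near 667 nm with spot signal to noise.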 Conditions: higher = more signal.
Experiment [13] is described as follows: small-molecule binders of probe aNOTCH2, primary screen, biochemical, small-molecule microarray, 635/667 nm fluorescence (AID 1121).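 Also: score merges feature fluorescence read at 667 nm with its signal to noise.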 Conditions: higher = more signal.
For experiment [14], the target named is Carbonic anhydrase 2 (Homo sapiens) (UniProt P00918). Kind of experiment: CAII small-molecule binders, profiling panel, biochemical, small-molecule microarray, Alexa647-labelled CAII (AID 1122). Conditions: CAII-A647 binding fluorescence, higher = more signal.
A short description of experiment [15]: COS7 lysate on small-molecule microarray, probe aHis, 635 nm (AID 1123).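 Also: z-score combines 667nm fluorescence intensity with signal-to-noise per printed compound spot.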 Conditions: COS7 cell lysate, fluorescence, higher = more signal.
The nature of experiment [16]: compound binding in COS7 lysate, probe aLAP1, primary screen, cell lysate, small-molecule microarray (AID 1124).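 Also: lysate comes from COS7 cells expressing LAP1 and is applied at 0.3 µg/mL; score merges spot fluorescence near 667 nm with signal-to-noise over triplicate slides.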 Conditions: probe aLAP1, fluorescence, higher = more signal.
The next experiment relates to Sam68 (KHDRBS1). Kind of experiment: Sam68 small-molecule binders, primary screen, biochemical, small-molecule microarray, 635 nm fluorescence (AID 1125).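 Also: score merges 667 nm channel intensity with signal to noise over triplicate slides.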 Conditions: small-molecule microarray binding, higher = more signal.
In experiment [17] the test system is Chordin-like protein 2 (CHRDL2). Kind of experiment: CHRDL2 small-molecule binders, primary screen, biochemical, small-molecule microarray, 635 nm fluorescence (AID 1126).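 Also: printed compound slides probed with Chrdl2 protein at 4 µg/mL for 1 h at 4 C; score merges 667 nm emission intensity with signal to noise over three replicate slides.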 Conditions: small-molecule microarray binding, fluorescence 635 nm; higher = more signal.
Experiment [18] concerns the target Concanavalin-A (Canavalia ensiformis) (UniProt P02866). Description: ConA small-molecule binders, primary screen, artefact control for SMM control protein annotation, biochemical, small-molecule microarray, Alexa647 label, 635 nm (AID 1127).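 Also: z combines 667 nm emission intensity with signal-to-noise across three replicate slides.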 Conditions: ConA-A647 binding fluorescence, higher = more signal.

The source made the active and inactive calls.

Sequence of Concanavalin-A (Canavalia ensiformis) (P02866 whole entry, looked up): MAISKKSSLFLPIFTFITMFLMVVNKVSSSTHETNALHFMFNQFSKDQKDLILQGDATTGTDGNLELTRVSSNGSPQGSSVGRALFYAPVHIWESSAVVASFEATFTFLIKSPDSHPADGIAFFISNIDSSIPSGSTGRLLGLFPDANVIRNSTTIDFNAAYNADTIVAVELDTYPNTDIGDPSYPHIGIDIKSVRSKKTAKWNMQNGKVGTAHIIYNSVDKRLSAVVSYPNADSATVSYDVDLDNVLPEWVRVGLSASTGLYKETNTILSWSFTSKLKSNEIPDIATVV
Sequence of Alpha-bungarotoxin (Bungarus multicinctus) (P60615 whole entry, looked up): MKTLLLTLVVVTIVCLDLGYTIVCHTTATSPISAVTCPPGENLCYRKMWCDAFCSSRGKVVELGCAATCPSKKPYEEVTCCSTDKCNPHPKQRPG
Sequence of Albumin (Bos taurus) (P02769 whole entry, looked up): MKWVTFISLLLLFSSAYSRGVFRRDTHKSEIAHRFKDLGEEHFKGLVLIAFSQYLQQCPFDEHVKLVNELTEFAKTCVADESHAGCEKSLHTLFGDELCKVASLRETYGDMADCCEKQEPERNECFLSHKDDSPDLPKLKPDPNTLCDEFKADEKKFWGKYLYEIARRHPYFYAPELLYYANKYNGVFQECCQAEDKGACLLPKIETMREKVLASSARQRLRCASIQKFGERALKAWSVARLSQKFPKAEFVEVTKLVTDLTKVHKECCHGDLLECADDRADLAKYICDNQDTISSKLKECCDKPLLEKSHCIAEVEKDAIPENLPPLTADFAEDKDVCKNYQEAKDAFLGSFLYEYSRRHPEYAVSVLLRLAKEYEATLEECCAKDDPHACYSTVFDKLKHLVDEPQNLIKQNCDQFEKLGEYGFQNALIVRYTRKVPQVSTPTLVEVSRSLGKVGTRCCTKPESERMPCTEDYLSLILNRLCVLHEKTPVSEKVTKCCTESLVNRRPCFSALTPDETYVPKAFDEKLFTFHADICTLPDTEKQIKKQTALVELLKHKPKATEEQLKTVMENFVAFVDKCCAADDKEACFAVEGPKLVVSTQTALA
Sequence of Torsin-1A-interacting protein 1 (Homo sapiens) (Q5JTV8 whole entry, looked up): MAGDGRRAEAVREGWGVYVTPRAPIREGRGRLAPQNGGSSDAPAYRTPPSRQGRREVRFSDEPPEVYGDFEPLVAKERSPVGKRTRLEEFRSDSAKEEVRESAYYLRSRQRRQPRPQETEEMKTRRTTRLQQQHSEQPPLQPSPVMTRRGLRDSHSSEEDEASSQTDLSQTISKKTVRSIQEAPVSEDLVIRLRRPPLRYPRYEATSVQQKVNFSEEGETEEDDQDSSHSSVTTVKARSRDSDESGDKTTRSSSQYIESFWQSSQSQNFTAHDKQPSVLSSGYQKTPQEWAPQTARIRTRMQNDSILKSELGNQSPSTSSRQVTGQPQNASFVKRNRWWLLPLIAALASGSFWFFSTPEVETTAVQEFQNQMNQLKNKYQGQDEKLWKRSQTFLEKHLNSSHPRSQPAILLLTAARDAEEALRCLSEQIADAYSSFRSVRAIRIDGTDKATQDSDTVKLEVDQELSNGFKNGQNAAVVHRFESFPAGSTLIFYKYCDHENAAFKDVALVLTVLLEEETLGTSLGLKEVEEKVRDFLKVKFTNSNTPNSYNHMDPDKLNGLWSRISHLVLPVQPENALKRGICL
Sequence of Left-right determination factor 2 (Homo sapiens) (O00292 whole entry, looked up): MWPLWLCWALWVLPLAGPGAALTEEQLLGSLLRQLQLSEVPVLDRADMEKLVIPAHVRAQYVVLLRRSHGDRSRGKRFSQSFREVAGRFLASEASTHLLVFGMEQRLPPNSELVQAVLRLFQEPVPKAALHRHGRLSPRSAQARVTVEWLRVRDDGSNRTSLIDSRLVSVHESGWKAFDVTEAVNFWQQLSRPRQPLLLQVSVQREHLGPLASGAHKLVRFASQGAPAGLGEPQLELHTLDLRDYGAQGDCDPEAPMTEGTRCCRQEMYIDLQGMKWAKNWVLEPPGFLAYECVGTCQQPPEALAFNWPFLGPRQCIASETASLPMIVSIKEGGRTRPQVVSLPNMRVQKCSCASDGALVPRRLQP

On to `CCN(CC)c1ccc(N2CC=CC34O[C@@H]5/C=C\CCC(C)OC(=O)C5[C@H]3C(=O)N(CCCCCCO)[C@@H]4C2=O)cc1` (stereo not given in full), for which the composite z-score in [1] was -0.27; in experiment [3], -0.694; in experiment [4], -0.423; in experiment [5], -0.304; in experiment [6] it was -0.13; in [7], -0.223. Moreover, the composite z-score was -0.16 in experiment [8]; 0.891 in experiment [9]; -1.04 in [10]; 0.362 with Albumin (Bos taurus); -0.204 in experiment [12]; -0.224 in experiment [13]. Besides, the composite z-score is 0.548 in [14]; -0.039 in [15]; -0.458 in experiment [16]; -0.264 in the experiment with Sam68 (KHDRBS1); -0.143 in experiment [17]; -0.285 in [18]. The z-score in experiment [2] was -0.693. In experiment [11], the composite Z-score was 0.184 (inactive).

`C=C(CCCC)/C(=C/C[C@@H](OC(=O)c1ccncc1)c1ccc(CO)o1)c1cc(C(=O)OC)ccc1OC`: the composite z-score was 0.277 in experiment [1]; 1.02 in [3]; 1.19 in experiment [4]; -0.759 in experiment [5]; -0.0445 in [6]; -0.0011 in experiment [7]. The composite z-score in experiment [8] was -0.216; in experiment [9], 0.774; in [10] it was 1.59; with Albumin (Bos taurus) it was 0.662; in experiment [12] it was 0.0897; in experiment [13] it was -0.0349. Also, the composite z-score in [14] amounted to 0.709; in experiment [15] it was 1.46; in [16] it was 0.924; in the experiment on Sam68 (KHDRBS1), 1.3; in experiment [17], 0.422; in experiment [18] it was 1.15. The same compound returned a z-score in experiment [2] of -1.73. The composite Z-score in experiment [11] was 0.421 (inactive).

Consider `C=CCOC(=O)[C@@H]1[C@H]2C(=O)O[C@H](c3ccccc3)[C@H](c3ccccc3)N2[C@H](c2ccc(OCCOC(=O)[C@H]3C[C@H]4C(=O)N[C@@H](CCCC[N+](C)(C)C)C(=O)N4[C@H]3c3cccc(OCCO)c3)cc2)[C@@]12C(=O)Nc1ccc(I)cc12`, for which the composite z-score in experiment [1] was 1.14; in experiment [3], 1.08; in [4], 0.38; in [5] it was -0.0134; in experiment [6], -0.091; in [7], -0.153. The composite z-score is -0.033 in experiment [8]; 0.896 in experiment [9]; 0.642 in experiment [10]; -0.707 with Albumin (Bos taurus); -0.0647 in experiment [12]; -0.142 in [13]. The composite z-score was 0.465 in experiment [14]; 0.93 in [15]; 0.341 in experiment [16]; 1.19 with Sam68 (KHDRBS1); 1.19 in [17]; 1.1 in experiment [18]. Moreover, the z-score in [2] was -1.29. Besides, the composite Z-score in [11] is 0.629 (inactive).

Consider `[N-]=[N+]=NCc1ccccc1C[C@]1(C(=O)N2CCOCC2)N=C(c2ccc(OCCCO)cc2)O[C@H]1c1ccccc1`, for which the composite z-score in experiment [1] is 1.25; in experiment [3], -0.712; in [4], 1.4; in experiment [5], 0.886; in experiment [6], -0.0203; in experiment [7], 0.207. In addition, the composite z-score in [8] was -0.376; in experiment [9], 0.68; in experiment [10], 1.02; with Albumin (Bos taurus), 0.905; in [12], 0.0582; in [13], -0.14. For the same compound, the composite z-score in [14] was 0.501; in experiment [15], 1.07; in experiment [16] it was 0.444; in the experiment with Sam68 (KHDRBS1) it was 0.965; in experiment [17] it was -0.731; in [18], 1.07. In [2], this compound yielded a z-score of -3.07. For the same compound, the composite Z-score in experiment [11] was 0.271 (inactive).

For the compound `C[C@]1(C(=O)NCC(F)(F)F)c2ccccc2C(=O)N(Cc2cc(F)cc(C(F)(F)F)c2)[C@H]1c1ccc(CO)cc1`, the composite z-score in [1] is 1.05; in [3] it was -0.977; in [4] it was 1.6; in experiment [5] it was 0.302; in experiment [6] it was -0.224; in experiment [7] it was 0.0024. The composite z-score in [8] is 0.452; in [9], 0.729; in experiment [10], 0.0035; with Albumin (Bos taurus), -0.385; in experiment [12], -0.198; in experiment [13] it was -0.135. In addition, the composite z-score was 0.694 in experiment [14]; 2.18 in experiment [15]; 0.87 in [16]; 1.11 in the experiment with Sam68 (KHDRBS1); -0.115 in [17]; 0.247 in experiment [18]. For the same compound, the z-score in experiment [2] was -0.906. Also, the composite Z-score in experiment [11] is -0.191 (inactive).
